Rows were chosen to be rich in hits. Some 19% of all compounds tested hit in one or more screens of this group.
TDP1 cell CPT: qHTS for Inhibitors of human tyrosyl-DNA phosphodiesterase 1 (TDP1): qHTS in cells in presence of CPT; Potency, µM (highest dose often 46.2 µM), for inactives: at the highest dose activity change, negative = growth inhibition, actives largely listed as inhibitors; chicken DT40 Tdp1-/-;hTDP1 cells + 20 nM CPT, ATP luminescence, 48 h; 420,000 compounds, 12% hits; further: nearly all actives have a fitted effect of over 55% in size
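Chicken DT40 Tdp1-/- cells stably complemented with human TDP1 were seeded at 400 cells/well in medium containing 20 nM camptothecin, exposed to pin-transferred compounds, and grown at 37 °C for at least 48 hr. Viability was read as ATP luminescence.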
HT1080 IDH1KD tx: qHTS for induction of synthetic lethality in tumor cells producing 2HG: qHTS for the HT-1080-IDH1KD cell line | HT-1080 IDH1 knockdown viability, ATP luminescence, 48 h | Potency, µM (highest dose often 46.1 µM), inactives show top-dose activity, negative = toxicity, actives largely listed as cytotoxic | 360,000 compounds, 2% hits | AID 686971, 2013;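 further: 0% = DMSO wells and -100% = cell-free medium wells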
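Using the IDH1-knockdown HT-1080 line run in the same batch and compound series as the NT line, viability after 48 h at 37 °C was determined by CellTiter-Glo luminescence and expressed as % activity.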
KB-V1 MDR tox: qHTS assay for MDR1-selective chemotherapeutics: Primary screen using the drug-selected MDR subline cells KB-V1; KB-V1 MDR cells viability, CellTiter-Glo, 72 h; Potency, µM (top dose mostly 46.1 µM), actives largely listed as cytotoxic; 400,000 compounds, 3.4% hits; further: nearly all actives have a fitted effect of over 60% in size
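qHTS viability screen in drug-selected KB-V1 MDR cells: 72 h compound treatment at 37 degrees C, ATP luminescence end point.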
KB-3-1 cytotox: qHTS assay for MDR1-selective chemotherapeutics: Primary screen using the parental adenocarcinoma cell KB-3-1; KB-3-1 viability, CellTiter-Glo ATP luminescence, 72 h; Potency, µM (highest dose often 46.1 µM), hits mostly cytotoxic; 400,000 compounds, 1.4% hits; further: nearly all actives have a fitted effect of over 60% in size
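KB-3-1 parental drug-naive adenocarcinoma cells in DMEM/10% FBS, incubated 72 h at 37 C with pin-transferred compounds across a concentration series. Viability by CellTiter-Glo luminescence; concentration-response curves fitted after normalization.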
TDP1 cell noCPT: qHTS for Inhibitors of human tyrosyl-DNA phosphodiesterase 1 (TDP1): qHTS in cells in absence of CPT. Potency, µM (doses to about 46.2 µM), inactives show at the top dose activity change, negative = growth inhibition, actives largely listed as inhibitors. DT40 Tdp1-/- hTDP1 cells, no CPT, ATP luminescence, 48 h. AID 686978, 2013. 420,000 compounds, 15% hits; further: nearly all actives have a fitted effect of over 55% in size
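Growth of hTDP1-complemented DT40 Tdp1-knockout cells is measured by ATP luminescence after at least 48 hr compound exposure at 37 °C, with DMSO substituting for the 20 nM CPT used in the parallel screen.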
HT1080-NT tox: qHTS for induction of synthetic lethality in tumor cells producing 2HG: qHTS for the HT-1080-NT fibrosarcoma cell line; 360,000 compounds, 1.6% hits; AID 686970, 2013; HT-1080-NT fibrosarcoma viability, CellTiter-Glo ATP luminescence, 48 h; Potency, µM (series often up to 46.1 µM), without a hit: at the top dose activity, negative = less viability, hits mostly cytotoxic;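 further: NT is the 2HG producing partner of a matched IDH1 knockdown line; 0% = DMSO-treated cells and -100% = media-only wells without cells; nearly all actives have a fitted effect of over 55% in size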
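750 cells/well, RPMI + 5% FBS; 2 h settle, compound pin-transfer, 48 h at 37 degrees C. CellTiter-Glo 10 min RT, luminescence. Normalized to DMSO and media-only wells.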
* = called active by the depositor; i = inactive; u = inconclusive; x = no result shown; [ ] = remark or other dose. The call rests on the fitted dose curve; in most records, active means well fitted curve in the direction sought with a large enough effect; inconclusive means small, poorly fitted or top-dose-only effect, or another doubt; inactive means no such curve, though single readings can be large; an effect the other way counts as inactive or inconclusive. Unless noted, on the % scale 0 is the no-effect control and ±100 the full control effect; potency means the concentration at half of the fitted maximal effect.

SMILES	TDP1 cell CPT	HT1080 IDH1KD tx	KB-V1 MDR tox	KB-3-1 cytotox	TDP1 cell noCPT	HT1080-NT tox
O=C(NC1CCCC1)c1cn(C2CCCN(Cc3ccc4c(c3)OCCO4)C2)nn1 (configuration not stated)	u	x	x	x	0.3%	x
O=C(N/N=C/c1ccc(OC(=O)c2ccccc2)cc1)c1ccc(CN2CCOCC2)cc1	u	-18.2%	i	i	11.6µM*	-19.6%
CC1=CC(C)(C)N(C(=O)CCl)c2cc(C)ccc21	-23.2%	-4.2%	i	i	-24.3%	-12.1%
Cc1[nH]c2ccccc2c1C(=O)CSc1nnc(C2CC2)o1	0.4%	13.8%	i	i	u	20.7%
CCCCCC1CCNCC1	6.31µM*	x	i	i	8.91µM*	x
Cc1ccc(S(=O)(=O)N(C)C)cc1NC(=S)NC1CCCC(C)C1C (configuration not stated)	20.6µM*	12.4%	u	i	u	0.7%
CCC(C)NC(=O)Cn1c(=O)n(Cc2ccc(C(=O)NCc3ccc(C)cc3)cc2)c(=O)c2ccccc21 (configuration not stated)	10.3µM*	x	i	i	23.1µM*	x
O=[N+]([O-])c1ccc(N/N=C2\CC3CC=CC23)cc1 (configuration not stated)	23.1µM*	u	i	i	u	-1.4%
CCN(Cc1ccccc1)C(=O)c1cc(S(=O)(=O)N2CCOCC2)cn1C	-2.0%	6.4%	i	i	-26.1%	0.5%
Cc1ccc(CNC(=O)C2CCN(c3ncnc4c3nc3n4CCCCC3)CC2)cc1	12.2%	x	x	x	4.1%	x
Cc1cc(Cl)cc(C)c1OCCCCCn1ccnc1	18.4µM*	-7.7%	i	i	u	2.7%
CC1CCC(C(=O)c2c(O)c3ccccc3oc2=O)CC1 (configuration not stated)	18.4µM*	-13.7%	3.66µM*	u	18.4µM*	-22.7%
CCOC(=O)C1CCN(c2c(C(=O)c3ccc(OCC)cc3)cnc3ccc(OC)cc23)CC1	23.1µM*	x	u	i	20.6µM*	x
COc1ccc(OCC(=O)c2c(O)c3ccccc3oc2=O)cc1	u	-0.9%	20.6µM*	u	-26.3%	-5.2%
COc1ccc(C)cc1NC(=O)C(OC(=O)c1ccc([N+](=O)[O-])o1)c1ccccc1 (configuration not stated)	16.4µM*	6.6%	i	i	u	4.5%
CCCCN(C)CCNC(=O)c1cc(=O)[nH]c2ccc(S(=O)(=O)N3CCCCCC3)cc12	-11.3%	x	u	i	-1.0%	x
COc1ccc(CN(CC(O)COCc2ccccc2)S(=O)(=O)c2ccccc2Br)cc1OC (configuration not stated)	u	-26.1%	u	u	16.4µM*	-27.1%
CC1(C(=O)O)CCCN(C(=O)c2ccc3c(c2)C(C)(C)CCC3(C)C)C1 (configuration not stated)	-0.3%	5.0%	i	i	-2.1%	9.0%
CCOc1ccc(C(=O)N(Cc2sccc2C)C2CCS(=O)(=O)C2)cc1 (configuration not stated)	u	x	x	x	-26.5%	x
O=C1CCN(Cc2cccnc2)CCN1[C@H](CO)Cc1ccccc1	-8.8%	-4.6%	i	i	-21.5%	-2.8%
O=C(Nc1ccc(/C=C/c2nc3ccccc3o2)cc1)c1ccc(F)cc1	20.6µM*	7.2%	i	i	u	1.1%
CC1=Nc2cc(C(=O)NCCCN3CCOCC3)ccc2Sc2c(C)ccc(C)c21	u	20.6µM*	u	u	u	16.4µM*
Cc1ccc(CSCCNC(=O)c2ccccc2)cc1	-21.0%	0.1%	i	i	-36.1%	5.5%
CC(C)(C)C(=O)Nc1ccc(C(=O)N/N=C/c2ccccc2OC(=O)c2ccccc2)cc1	6.51µM*	u	u	u	7.31µM*	u
Cc1ccc(C(=O)Nc2ccccc2)cc1S(=O)(=O)Nc1ccccc1	-12.2%	x	i	i	-13.9%	x
SMILES	TDP1 cell CPT	HT1080 IDH1KD tx	KB-V1 MDR tox	KB-3-1 cytotox	TDP1 cell noCPT	HT1080-NT tox
Cc1ccc(-c2nnc(OCC3CCCO3)c3ccccc23)cc1 (configuration not stated)	u	-14.0%	u	i	18.4µM*	-19.7%
Cn1ncc(N=Cc2c(O)ccc3ccccc23)c1C(=O)Nc1cccc(Cl)c1	u	-9.6%	u	u	23.1µM*	9.4%
CCOC(=O)c1c(C)n2c3c(cc(C)cc13)CCC2	-1.7%	0.6%	i	i	u	13.9%
CCOC(=O)CNC(=O)C1CCCN(c2ncccn2)C1 (configuration not stated)	29.1µM*	4.2%	i	i	-7.3%	-6.7%
Cc1c(NC(=O)c2cc(-c3ccccc3)nc3ccccc23)c(=O)n(-c2ccccc2)n1C	u	2.9%	x	x	u	0.7%
COC(=O)c1cn(CCOc2ccccc2F)c2ccccc12	-27.3%	-12.0%	i	i	-7.8%	-2.0%
Cc1cc(C)c(S(=O)(=O)N(C)c2ccccc2)c(C)c1	u	14.3%	i	i	-9.2%	8.3%
CCCOc1ccc(C2C(=O)N(C3CCCCCC3)CC(=O)N2CCC2=CCCCC2)cc1OC (configuration not stated)	-12.2%	x	x	x	-20.0%	x
CN(C(=O)c1ccc2c(Cl)c3c(nc2c1)CCC3)c1ccccc1	u	3.7%	i	i	u	9.2%
CCN1CCN(c2ncc(C(=O)Nc3cc(Cl)c(OC)cc3OC)c3ccccc23)CC1	u	0.2%	i	i	20.6µM*	-2.4%
O=C(NCc1ccccc1)C1CCN(S(=O)(=O)c2ccc3c(c2)CCCN3C(=O)C2CCC2)CC1	16.4µM*	x	i	i	u	x
Cc1ccc(C(=O)N/N=C/c2c(O)ccc3ccccc23)cn1	3.26µM*	u	i	i	2.91µM*	u
CSc1ncccc1C(=O)N(C)CC(=O)Nc1ccc(Cl)c(C(F)(F)F)c1	u	0.0%	u	i	u	-0.5%
Cc1ccc2c(C)[nH]c(=O)cc2c1	7.31µM*	-15.2%	i	u	7.31µM*	-7.0%
